EPAC2 antag: Validation qHTS for antagonist of cAMP-regulated guanine nucleotide exchange factor 4 (EPAC2) | Rap guanine nucleotide exchange factor 4 (Homo sapiens), Q8WZA2 | EPAC2 Rap1B BODIPY-GDP exchange, fluorescence | Potency, µM (doses to about 112 µM), without a hit: at the highest dose activity, negative = inhibition, most hits filed as inhibitors | 16,000 compounds, 1.7% hits | AID 1645886, 2021;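 note: 100% = activation by cAMP agonist control; nearly all actives have a fitted effect of over 40% in size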
Target sequence (Q8WZA2 whole entry, looked up): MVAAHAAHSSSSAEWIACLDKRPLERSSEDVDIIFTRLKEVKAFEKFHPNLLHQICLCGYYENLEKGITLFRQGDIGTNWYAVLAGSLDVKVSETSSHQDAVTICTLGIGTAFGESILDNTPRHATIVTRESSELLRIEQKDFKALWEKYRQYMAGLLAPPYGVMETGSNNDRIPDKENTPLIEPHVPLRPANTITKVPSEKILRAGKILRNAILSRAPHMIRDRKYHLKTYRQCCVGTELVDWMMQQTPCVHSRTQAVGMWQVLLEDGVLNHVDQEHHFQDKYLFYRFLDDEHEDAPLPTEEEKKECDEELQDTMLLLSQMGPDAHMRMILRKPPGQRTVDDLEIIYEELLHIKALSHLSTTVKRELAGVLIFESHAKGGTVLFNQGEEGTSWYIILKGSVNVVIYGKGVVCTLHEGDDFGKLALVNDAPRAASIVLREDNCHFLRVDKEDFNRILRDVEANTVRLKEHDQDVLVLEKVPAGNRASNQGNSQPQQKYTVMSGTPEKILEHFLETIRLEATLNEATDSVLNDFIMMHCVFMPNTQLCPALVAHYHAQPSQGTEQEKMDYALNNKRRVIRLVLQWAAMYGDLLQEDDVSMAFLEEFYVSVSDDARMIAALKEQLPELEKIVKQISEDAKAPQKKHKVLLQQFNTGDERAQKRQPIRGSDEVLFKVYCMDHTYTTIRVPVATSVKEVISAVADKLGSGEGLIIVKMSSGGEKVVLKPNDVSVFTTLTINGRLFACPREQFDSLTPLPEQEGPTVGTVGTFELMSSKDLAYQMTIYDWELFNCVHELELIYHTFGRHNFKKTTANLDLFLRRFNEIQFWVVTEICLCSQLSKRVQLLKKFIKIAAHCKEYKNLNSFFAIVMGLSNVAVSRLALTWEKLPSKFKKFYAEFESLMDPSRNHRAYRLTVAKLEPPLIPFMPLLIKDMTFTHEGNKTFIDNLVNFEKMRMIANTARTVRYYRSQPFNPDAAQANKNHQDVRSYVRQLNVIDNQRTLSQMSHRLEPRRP
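Fluorescent exchange read-out: 100 nM EPAC2 with 250 nM RAP1B–BODIPY-GDP and 50 uM GDP; BODIPY-GDP release lowers fluorescence. Read at 480/540 nm every 5 min for 30 min at room temperature; normalized to 6.5 mM cAMP.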
EPAC1 ag val: Validation qHTS for agonist of cAMP-regulated guanine nucleotide exchange factor 3 (EPAC1); EPAC1 Rap1b BODIPY-GDP exchange, fluorescence; Potency, µM, without a hit: max response, positive = active, usual class: activators; 16,000 compounds, 1% hits; AID 1645883, 2021; note: nearly all actives have a fitted effect of over 70% in size
Starred values were filed as active, the others as inactive; ? = inconclusive; ! = not active in a repeat; [ ] = another dose, or the depositor's remark. The list is not random: actives were taken first. Their share in the collection is about 2.9%. Calls come from the whole dose curve; as a rule, active = well fitted curve in the direction sought with a large enough effect; inconclusive = small, poorly fitted or top-dose-only effect, or another doubt; inactive = no such curve, though single readings can be large; an effect the other way counts as inactive or inconclusive. Unless noted, % is set by controls: 0 for no effect and ±100 for the full control effect; potency is the fitted concentration of half-maximal effect.

SMILES | EPAC2 antag | EPAC1 ag val
Oc1cc(O)c2c(c1)O[C@H](c1ccc(O)c(O)c1)[C@@H](O)C2 | 6.7% | -7.4%
OC1(c2cccnc2)CCN(Cc2ccc3c(c2)CN(Cc2cc4ccccc4s2)CCO3)CC1 | -43.1% | ?
Cc1ccccc1C1(CC(=O)N2CCCC2c2nccs2)CC(=O)N(C2CCCC2)C1=O (configuration not stated) | -17.2% | -1.6%
CCCCC[C@H]1CN(Cc2ccccc2)C(=O)[C@@H]1CC(=O)NCc1ccc(OC)cc1 | 22.4µM* | -81.9%
C=C(NC(=O)C(=C)NC(=O)c1csc(C2=N[C@@H]3c4csc(n4)[C@H]4NC(=O)c5csc(n5)[C@H]([C@](C)(O)[C@@H](C)O)NC(=O)[C@H]5CSC(=N5)C(=CC)NC(=O)C([C@@H](C)O)NC(=O)c5csc(n5)[C@]3(CC2)NC(=O)[C@H](C)NC(=O)C(=C)NC(=O)[C@H](C)NC(=O)C([C@@H](C)CC)NC2C=Cc3c([C@H](C)O)cc(nc3C2O)C(=O)O[C@@H]4C)n1)C(N)=O (some centres not stated) | 0.3%[56.6 µM] | -16.0%
COC(=O)[C@]12CCC(C)(C)C[C@@H]1[C@@H]1C(=O)C=C3[C@@]4(C)C=C(C#N)C(=O)C(C)(C)[C@@H]4CC[C@@]3(C)[C@]1(C)CC2 | ? | 14.9%
O=C(O)COc1ccc(C(=O)c2cccs2)c(Cl)c1Cl | -5.7% | -12.2%
COCCOC(=O)C1=C(C)NC(C)=C(C(=O)OC(C)C)[C@@H]1c1cccc([N+](=O)[O-])c1 | 50.1µM* | -0.4%
CN(Cc1ccco1)c1ncnc2ccc(-c3ccccc3Cl)cc12 | 39.8µM* | ?
CO[C@@H]1[C@@H](O[C@@H]2O[C@H](C)[C@@H](O[C@H]3C[C@@](C)(O)[C@@H](OC(=O)CC(C)C)[C@H](C)O3)[C@H](N(C)C)[C@H]2O)[C@@H](CC=O)C[C@@H](C)[C@@H](O)/C=C/C=C/C[C@@H](C)OC(=O)C[C@H]1O | -4.4% | 0.4%
CC1(C)C(O)CC[C@]2(C)C1CC[C@@]1(C)C2C(=O)C=C2[C@@H]3C[C@@](C)(C(=O)O)CC[C@@]3(C)CCC21C (some centres not stated) | 7.08µM* | -3.5%
Cc1cc(OCCOCC[N+](C)(C)Cc2ccccc2)ccc1C(C)(C)CC(C)(C)C | ? | -18.0%
C=CC1=C(C(=O)O)N2C(=O)[C@@H](NC(=O)/C(=N/OCC(=O)O)c3csc(N)n3)[C@H]2SC1 (stereo in doubt) | -18.5%[56.6 µM] | -17.9%
COc1ccc2ccccc2c1CN1CCC2(CCC(CNC(=O)c3ccccc3)O2)CC1 (configuration not stated) | 9.1% | -15.5%
COc1cccc(Nc2ncc3nc(-c4cn(C)c5ccccc45)c(=O)n(C[C@H]4CCCO4)c3n2)c1 | 8.7% | 112µM*
Cc1cc(C(=O)NCc2nnc3n2CCN(Cc2ccc4c(c2)Cc2ccccc2-4)CC3)c(C)o1 | ? | -14.7%
CO/N=C(\C(=O)N[C@@H]1C(=O)N2C(C(=O)[O-])=C(C[n+]3ccc(N)n3CCO)CS[C@H]12)c1csc(N)n1 | 14.5% | 1.0%
COC(=O)C1=C(C)NC(C)=C(C(=O)OC(C)(C)CN(C)CCC(c2ccccc2)c2ccccc2)C1c1cccc([N+](=O)[O-])c1 (configuration not stated) | -27.9% | ?
Cc1cccc(CN2Cc3cccc4c3[C@H](C=CC4)CC2=O)c1 | 31.6µM* | 2.7%
CC(=O)N1CCN(c2ccc(OCC3CO[C@@](Cn4ccnc4)(c4ccc(Cl)cc4Cl)O3)cc2)CC1 (some centres not stated) | 35.5µM* | ?
NC[C@@H]1CC[C@@H](N)[C@@H](O[C@H]2[C@H](O)[C@@H](O[C@H]3O[C@H](CO)[C@@H](O)[C@H](N)[C@H]3O)[C@H](N)C[C@@H]2N)O1 | 11.7% | ?
CN(C)c1ccc(C(=C2C=CC(=[N+](C)C)C=C2)c2c(O)c(S(=O)(=O)[O-])cc3cc(S(=O)(=O)O)ccc23)cc1 | 56.2µM* | -36.4%
COc1ccc(C(=O)N2CCC3(CC2)CN(c2cccc(-c4ccccc4)c2)C3)cc1 | -26.3% | 112µM*
CC1(C)[C@@H](O)CC[C@]2(C)[C@H]3C(=O)C=C4[C@@H]5C[C@@](C)(C(=O)O)CC[C@]5(C)CC[C@@]4(C)[C@]3(C)CC[C@@H]12 | 1.58µM* | 20.1%
O=C1CCCCN1CCC(=O)N1CCOc2ccc(C(O)C3CCCCC3)cc2C1 (configuration not stated) | ? | -27.1%
SMILES | EPAC2 antag | EPAC1 ag val
Oc1cc(-c2nc3ccccc3s2)cc2c1OCCN(Cc1cn[nH]c1-c1ccc(Cl)cc1)C2 | -23.6% | -3.5%
CC(C)=CCC/C(C)=C/CC/C(C)=C/CC/C(C)=C/CC/C(C)=C/CC/C(C)=C/CC/C(C)=C/CC/C(C)=C/CC/C(C)=C/CO | -20.7% | 2.0%
S=C(S)O[C@@H]1C[C@@H]2C[C@H]1[C@@H]1CCC[C@H]21 | 50.1µM* | -2.3%
CN1CCC(CN2c3ccccc3Sc3ccccc32)C1 (configuration not stated) | 6.6% | -40.2%
O=C(Nc1cc(C(=O)Nc2ccc(S(=O)(=O)O)cc2S(=O)(=O)O)cc(C(=O)Nc2ccc(S(=O)(=O)O)cc2S(=O)(=O)O)c1)Nc1cc(C(=O)Nc2ccc(S(=O)(=O)O)cc2S(=O)(=O)O)cc(C(=O)Nc2ccc(S(=O)(=O)O)cc2S(=O)(=O)O)c1 | -18.5% | ?
COc1ccc(-c2nc3cc(F)ccc3cc2CN(C(=O)c2cccs2)C2CC2)cc1 | -20.3% | -10.9%
C/C(=C\c1ccco1)CN1CCOc2ccc(CN3CCC(Oc4cccnc4)CC3)cc2C1 | -6.9% | -18.3%
CC(C)C[C@@H](COc1ccccc1)N1CCN(Cc2ccccc2)CCC1=O | 17.8µM* | -21.0%
CN(C)c1ccc(/C=C/c2ccnc3c(Cl)cccc23)cc1 | 126.7% | 112µM*
CC[C@]1(O)C[C@H]2CN(CCC3=c4ccccc4=N[C]3[C@@](C(=O)OC)(c3cc4c(cc3OC)N(C)[C@H]3[C@@](O)(C(N)=O)[C@H](O)[C@]5(CC)C=CCN6CC[C@]43[C@@H]65)C2)C1 | -14.3% | 20.3%
Clc1ccccc1-c1nccc(-n2ccnc2)n1 | -21.2% | 18.4%
CCN(CC)CCCC(C)Nc1c2ccc(Cl)cc2nc2ccc(OC)cc12 (configuration not stated) | 5.6% | 112µM*!
O=c1c(O)c(-c2cc(O)c(O)c(O)c2)oc2cc(O)cc(O)c12 | 35.5µM*! | -6.4%
CN1CCN(c2ncc3nc(-c4cccs4)c(=O)n(Cc4cccs4)c3n2)CC1 | 4.1% | -12.1%
Cc1occc1C(=O)Nc1cccc(-c2nc(CNC(=O)c3cccc(C#CC(C)(C)O)c3)c(C)o2)c1 | -18.1% | -4.6%
Cc1ccc2ncc(C)c(/C=C/c3ccc(N(C)C)cc3)c2c1 | -22.5% | -24.5%
COC(=O)[C@H]1[C@H]2C[C@@H]3c4[nH]c5cc(OC)ccc5c4CCN3C[C@H]2C[C@H](OC)[C@@H]1OC | 20.3% | 3.2%
